Assay results as given in the supplement of paper PMC10849652.
Targets with a hit are over-represented here; the source holds about 8,800 in all. About 0.5% of all pairs of compound and target were hits.

Experiments:
Assay in all cases: log2 fold change, soluble protein after heating vs DMSO (PISA); higher = thermal stabilisation; K562 lysate, 10 uM; active = over 0.2 and 3.5 SD of the protein, either way, in both replicates (recomputed)
alvocidib = compound: CN1CC[C@H](c2c(O)cc(O)c3c(=O)cc(-c4ccccc4Cl)oc23)[C@H](O)C1 [alvocidib]
Method in brief: (§1)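 Following dounce homogenisation of K562 pellets in PBS pH 7.4 with 1 mM MgCl2, crude extract at 1 mg/mL protein was incubated for 30 min with 10 μM compound. Aliquots were then heated for 3 min over 48°C-58°C and pooled, NP-40 was added to 0.5% at 4°C, and soluble protein was recovered as the supernatant at 21,000xg for 90 min. Channel-sum-equalised TMTpro 16plex LC-MS/MS quantified this protein. Each value, from duplicates, is a log-two fold change in thermal stability relative to solvent controls.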

Tubastatin A = compound: CN1CCc2c(c3ccccc3n2Cc2ccc(C(=O)NO)cc2)C1 [Tubastatin A]
Method in brief: as §1

[1] = compound: CNC(=O)C1=CC=CC=C1NC2=NC(=NC=C2Cl)NC3=C(C=C(C=C3)N4CCOCC4)OC
Method in brief: as §1

defactinib = compound: CNC(=O)c1ccc(Nc2ncc(C(F)(F)F)c(NCc3nccnc3N(C)S(C)(=O)=O)n2)cc1 [defactinib]
Method in brief: as §1

[2] = compound: CNc1nc(-c2ccc3c(N)n[nH]c3c2)cc(N2C[C@@H](C(=O)NC3CCCCC3)CC[C@H]2C)n1
Method in brief: as §1

encorafenib = compound: COC(=O)N[C@@H](C)CNc1nccc(-c2cn(C(C)C)nc2-c2cc(Cl)cc(NS(C)(=O)=O)c2F)n1 [encorafenib]
Method in brief: as §1

[3] = compound: COC(=O)[C@H](CCSC)NC(=O)C1=C(C=C(C=C1)NC[C@H](CS)N)C2=CC=CC=C2
Method in brief: as §1

alisertib = compound: COc1cc(Nc2ncc3c(n2)-c2ccc(Cl)cc2C(c2c(F)cccc2OC)=NC3)ccc1C(=O)O [alisertib]
Method in brief: as §1

[4] = compound: COc1cc2nc(-c3cc(F)ccc3O)nc(N[C@@H]3CNC[C@H]3C(C)(C)O)c2cc1OC
Method in brief: as §1

gefitinib = compound: COc1cc2ncnc(Nc3ccc(F)c(Cl)c3)c2cc1OCCCN1CCOCC1 [gefitinib]
Method in brief: as §1

Measured: log2 fold change

PGLS (UniProt O95336)
UniProt O95336, sequence (O95336 whole entry, looked up): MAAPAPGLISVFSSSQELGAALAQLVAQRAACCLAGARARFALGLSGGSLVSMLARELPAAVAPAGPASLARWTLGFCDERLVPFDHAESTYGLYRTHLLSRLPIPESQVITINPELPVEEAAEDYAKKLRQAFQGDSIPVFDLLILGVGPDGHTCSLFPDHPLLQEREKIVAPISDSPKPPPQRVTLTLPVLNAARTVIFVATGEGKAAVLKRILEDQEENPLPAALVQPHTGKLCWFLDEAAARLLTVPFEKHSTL
inactive: alvocidib 0.177 | Tubastatin A 0.09 | [1] 0.061 | defactinib 0.231 | [2] 0.016 | encorafenib 0.017 | [3] 0.019 | alisertib 0.03 | [4] -0.087 | gefitinib -0.163

PTS (UniProt Q03393)
UniProt Q03393, sequence (Q03393 whole entry, looked up): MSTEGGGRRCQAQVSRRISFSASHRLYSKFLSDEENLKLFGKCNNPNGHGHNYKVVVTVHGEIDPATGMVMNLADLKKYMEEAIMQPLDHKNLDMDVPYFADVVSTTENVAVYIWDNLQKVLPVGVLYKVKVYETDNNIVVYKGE
inactive: alvocidib -0.055 | Tubastatin A -0.007 | [1] 0.043 | defactinib -0.059 | [2] 0.015 | encorafenib 0.1 | [3] -0.022 | alisertib -0.009 | [4] 0.016 | gefitinib 0.121

PDCD4 (UniProt Q53EL6)
UniProt Q53EL6, sequence (Q53EL6 whole entry, looked up): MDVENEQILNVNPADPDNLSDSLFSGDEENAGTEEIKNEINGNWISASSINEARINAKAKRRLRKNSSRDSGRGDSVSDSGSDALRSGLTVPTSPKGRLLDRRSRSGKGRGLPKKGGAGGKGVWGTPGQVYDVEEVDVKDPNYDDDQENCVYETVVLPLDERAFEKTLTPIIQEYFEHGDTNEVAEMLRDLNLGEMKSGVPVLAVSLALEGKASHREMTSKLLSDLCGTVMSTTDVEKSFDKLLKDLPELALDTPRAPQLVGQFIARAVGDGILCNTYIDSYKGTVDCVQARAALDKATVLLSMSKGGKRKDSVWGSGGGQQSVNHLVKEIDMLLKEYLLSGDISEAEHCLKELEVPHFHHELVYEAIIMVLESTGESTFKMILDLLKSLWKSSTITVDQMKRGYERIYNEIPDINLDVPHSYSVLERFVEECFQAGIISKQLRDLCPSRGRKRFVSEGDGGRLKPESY
inactive: alvocidib 0.01 | Tubastatin A -0.033 | [1] 0.017 | defactinib 0.002 | [2] 0.019 | encorafenib 0.019 | [3] -0.034 | alisertib -0.005 | [4] 0.015 | gefitinib -0.003

PTPN1 (UniProt P18031)
inactive: alvocidib -0.002 | Tubastatin A -0.048 | [1] 0.018 | defactinib 0.015 | [2] -0.033 | encorafenib -0.003 | [3] 0.014 | alisertib 0.005 | [4] 0.047 | gefitinib 0.014

PLA2G4B isoform 6 (UniProt P0C869)
UniProt P0C869, sequence (P0C869 whole entry, looked up): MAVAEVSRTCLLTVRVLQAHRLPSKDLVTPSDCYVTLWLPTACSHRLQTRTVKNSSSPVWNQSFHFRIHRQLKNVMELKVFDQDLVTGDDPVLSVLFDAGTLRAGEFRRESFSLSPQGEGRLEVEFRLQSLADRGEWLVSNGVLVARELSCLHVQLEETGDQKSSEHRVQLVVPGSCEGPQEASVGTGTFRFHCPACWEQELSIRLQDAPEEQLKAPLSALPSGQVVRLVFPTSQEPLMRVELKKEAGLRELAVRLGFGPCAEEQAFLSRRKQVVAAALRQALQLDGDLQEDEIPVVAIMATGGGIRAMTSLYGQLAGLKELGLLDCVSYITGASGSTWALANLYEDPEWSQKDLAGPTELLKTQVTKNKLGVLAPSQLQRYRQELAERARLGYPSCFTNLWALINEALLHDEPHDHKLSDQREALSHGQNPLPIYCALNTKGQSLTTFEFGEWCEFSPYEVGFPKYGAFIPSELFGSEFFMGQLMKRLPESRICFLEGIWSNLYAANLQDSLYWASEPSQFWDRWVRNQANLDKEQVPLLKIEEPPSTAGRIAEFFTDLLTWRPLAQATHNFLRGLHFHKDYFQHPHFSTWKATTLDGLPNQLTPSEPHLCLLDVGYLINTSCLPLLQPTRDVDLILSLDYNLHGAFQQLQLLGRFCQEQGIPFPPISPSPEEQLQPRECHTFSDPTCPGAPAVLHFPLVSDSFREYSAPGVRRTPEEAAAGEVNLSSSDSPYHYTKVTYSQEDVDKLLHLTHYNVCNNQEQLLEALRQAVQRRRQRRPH
inactive: alvocidib -0.035 | Tubastatin A 0.054 | [1] -0.032 | defactinib 0.024 | [2] 0.051 | encorafenib 0.09 | [3] 0.177 | alisertib -0.009 | [4] 0.073 | gefitinib 0.115

PDCD6IP (UniProt Q8WUM4)
UniProt Q8WUM4, sequence (Q8WUM4 whole entry, looked up): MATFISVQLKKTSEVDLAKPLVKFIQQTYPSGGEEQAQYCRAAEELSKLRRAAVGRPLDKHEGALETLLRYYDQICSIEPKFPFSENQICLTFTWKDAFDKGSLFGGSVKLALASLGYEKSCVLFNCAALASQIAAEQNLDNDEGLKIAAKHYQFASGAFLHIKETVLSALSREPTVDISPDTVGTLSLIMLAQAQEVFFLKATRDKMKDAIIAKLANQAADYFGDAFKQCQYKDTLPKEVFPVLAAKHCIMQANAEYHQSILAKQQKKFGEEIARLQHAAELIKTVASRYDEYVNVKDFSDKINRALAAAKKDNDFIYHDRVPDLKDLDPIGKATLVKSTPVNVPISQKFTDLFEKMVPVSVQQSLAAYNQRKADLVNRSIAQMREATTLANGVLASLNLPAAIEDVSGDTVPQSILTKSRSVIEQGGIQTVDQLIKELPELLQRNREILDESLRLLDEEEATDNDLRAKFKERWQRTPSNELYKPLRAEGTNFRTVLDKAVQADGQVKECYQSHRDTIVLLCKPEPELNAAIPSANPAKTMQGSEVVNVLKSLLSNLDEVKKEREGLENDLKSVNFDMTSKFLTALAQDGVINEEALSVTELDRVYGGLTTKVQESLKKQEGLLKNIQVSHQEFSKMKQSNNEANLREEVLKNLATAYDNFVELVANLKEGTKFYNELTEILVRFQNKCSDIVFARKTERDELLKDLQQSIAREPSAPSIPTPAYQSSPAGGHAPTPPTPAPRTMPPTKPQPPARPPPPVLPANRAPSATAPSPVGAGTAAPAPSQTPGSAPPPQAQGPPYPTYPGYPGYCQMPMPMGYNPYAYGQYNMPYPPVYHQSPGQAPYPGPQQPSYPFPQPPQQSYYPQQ
inactive: alvocidib 0.05 | Tubastatin A 0 | [1] -0.002 | defactinib -0.021 | [2] -0.042 | encorafenib -0.1 | [3] 0.143 | alisertib -0.039 | [4] 0.013 | gefitinib -0.001

PPCDC (UniProt Q96CD2)
UniProt Q96CD2, sequence (Q96CD2 whole entry, looked up): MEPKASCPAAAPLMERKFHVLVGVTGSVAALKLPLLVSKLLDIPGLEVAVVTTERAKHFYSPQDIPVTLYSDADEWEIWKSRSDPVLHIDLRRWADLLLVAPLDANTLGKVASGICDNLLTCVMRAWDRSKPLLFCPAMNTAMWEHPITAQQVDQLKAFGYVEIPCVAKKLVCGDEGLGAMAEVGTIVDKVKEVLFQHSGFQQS
inactive: alvocidib -0.08 | Tubastatin A 0.034 | [1] -0.053 | defactinib -0.037 | [2] -0.054 | encorafenib -0.082 | [3] -0.027 | alisertib -0.051 | [4] 0.032 | gefitinib 0.028

PIKFYVE (UniProt Q9Y2I7)
UniProt Q9Y2I7, sequence (Q9Y2I7 whole entry, looked up): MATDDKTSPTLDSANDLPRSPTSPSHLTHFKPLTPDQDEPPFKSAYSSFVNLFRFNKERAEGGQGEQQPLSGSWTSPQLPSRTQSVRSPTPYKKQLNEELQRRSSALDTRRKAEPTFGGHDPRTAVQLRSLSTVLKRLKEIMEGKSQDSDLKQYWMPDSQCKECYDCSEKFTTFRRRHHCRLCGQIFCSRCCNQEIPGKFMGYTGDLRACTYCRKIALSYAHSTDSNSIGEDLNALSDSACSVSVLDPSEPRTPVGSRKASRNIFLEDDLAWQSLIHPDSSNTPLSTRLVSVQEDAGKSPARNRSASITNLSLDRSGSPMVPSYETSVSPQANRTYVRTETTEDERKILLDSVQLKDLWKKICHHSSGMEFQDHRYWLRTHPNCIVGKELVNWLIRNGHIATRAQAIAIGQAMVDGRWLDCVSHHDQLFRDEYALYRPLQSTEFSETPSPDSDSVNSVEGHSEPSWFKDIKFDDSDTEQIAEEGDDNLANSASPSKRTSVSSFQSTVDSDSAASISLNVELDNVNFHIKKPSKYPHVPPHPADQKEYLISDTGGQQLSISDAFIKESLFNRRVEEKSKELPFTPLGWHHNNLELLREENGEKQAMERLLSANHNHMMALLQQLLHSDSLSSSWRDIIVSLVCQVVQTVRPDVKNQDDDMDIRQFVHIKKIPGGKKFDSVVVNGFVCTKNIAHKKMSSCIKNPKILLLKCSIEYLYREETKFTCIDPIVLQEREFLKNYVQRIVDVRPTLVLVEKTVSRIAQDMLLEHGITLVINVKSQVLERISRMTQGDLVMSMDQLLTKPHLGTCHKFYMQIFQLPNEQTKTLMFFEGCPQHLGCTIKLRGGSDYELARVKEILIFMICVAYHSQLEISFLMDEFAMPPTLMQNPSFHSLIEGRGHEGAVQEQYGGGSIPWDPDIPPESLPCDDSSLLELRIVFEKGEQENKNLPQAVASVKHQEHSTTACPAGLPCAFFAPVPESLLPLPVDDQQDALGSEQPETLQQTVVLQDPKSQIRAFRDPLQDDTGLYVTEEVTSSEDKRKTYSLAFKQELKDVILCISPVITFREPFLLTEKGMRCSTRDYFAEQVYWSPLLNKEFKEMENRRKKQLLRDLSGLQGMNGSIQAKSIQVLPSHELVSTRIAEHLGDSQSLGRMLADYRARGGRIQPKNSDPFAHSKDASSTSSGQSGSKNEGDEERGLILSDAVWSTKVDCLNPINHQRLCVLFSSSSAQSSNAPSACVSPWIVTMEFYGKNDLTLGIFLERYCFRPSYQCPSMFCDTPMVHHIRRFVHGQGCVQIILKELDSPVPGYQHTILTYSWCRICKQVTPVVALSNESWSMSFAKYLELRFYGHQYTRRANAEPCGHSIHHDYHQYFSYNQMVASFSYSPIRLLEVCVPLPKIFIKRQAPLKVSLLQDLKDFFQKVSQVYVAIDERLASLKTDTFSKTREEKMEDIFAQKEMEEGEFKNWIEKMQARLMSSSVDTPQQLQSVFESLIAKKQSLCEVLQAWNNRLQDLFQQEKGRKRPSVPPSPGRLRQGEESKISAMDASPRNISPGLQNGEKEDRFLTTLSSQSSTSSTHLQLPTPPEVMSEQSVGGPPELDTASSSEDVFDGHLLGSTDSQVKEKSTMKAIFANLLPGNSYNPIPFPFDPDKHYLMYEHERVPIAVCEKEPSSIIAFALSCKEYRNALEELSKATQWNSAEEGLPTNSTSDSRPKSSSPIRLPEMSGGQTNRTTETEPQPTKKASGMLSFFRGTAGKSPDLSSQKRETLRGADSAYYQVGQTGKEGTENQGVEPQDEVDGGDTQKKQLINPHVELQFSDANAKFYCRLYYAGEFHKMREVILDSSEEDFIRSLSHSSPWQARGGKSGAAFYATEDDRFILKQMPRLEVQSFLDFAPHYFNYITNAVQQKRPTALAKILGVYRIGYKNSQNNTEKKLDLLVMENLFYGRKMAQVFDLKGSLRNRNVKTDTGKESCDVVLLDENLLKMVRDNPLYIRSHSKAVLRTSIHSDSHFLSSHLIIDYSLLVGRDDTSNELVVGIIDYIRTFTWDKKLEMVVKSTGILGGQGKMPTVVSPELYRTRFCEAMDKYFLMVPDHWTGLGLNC
inactive: alvocidib -0.049 | Tubastatin A -0.126 | [1] 0.032 | defactinib 0.078 | [2] -0.031 | encorafenib 0.044 | [3] 0.088 | alisertib 0.031 | [4] 0.004 | gefitinib -0.005

PICALM (UniProt H0YEH1)
inactive: alvocidib -0.206 | Tubastatin A 0.126 | [1] 0.098 | defactinib 0.006 | [2] 0 | encorafenib -0.038 | [3] 0.098 | alisertib 0.049 | [4] -0.042 | gefitinib -0.036

PUF60 (UniProt Q9UHX1)
inactive: alvocidib 0.003 | Tubastatin A 0.019 | [1] -0.02 | defactinib -0.012 | [2] 0.008 | encorafenib -0.013 | [3] 0.019 | alisertib 0.005 | [4] -0.009 | gefitinib -0.022

PPP2R5C isoform 5 (UniProt Q13362)
inactive: alvocidib 0.016 | Tubastatin A -0.018 | [1] 0.012 | defactinib 0.029 | [2] -0.048 | encorafenib 0.029 | [3] -0.039 | alisertib 0.002 | [4] -0.014 | gefitinib 0.004

PCBD2 (UniProt Q9H0N5)
UniProt Q9H0N5, sequence (Q9H0N5 whole entry, looked up): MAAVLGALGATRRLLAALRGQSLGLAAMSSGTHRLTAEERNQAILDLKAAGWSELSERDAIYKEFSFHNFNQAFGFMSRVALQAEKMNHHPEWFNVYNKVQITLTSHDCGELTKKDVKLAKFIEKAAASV
inactive: alvocidib -0.124 | Tubastatin A 0.012 | [1] 0.01 | defactinib -0.045 | [2] -0.059 | encorafenib -0.008 | [3] -0.039 | alisertib 0.058 | [4] 0.031 | gefitinib 0.071

PIGO (UniProt Q8TEQ8)
inactive: alvocidib 0.038 | Tubastatin A -0.112 | [1] -0.095 | defactinib 0.046 | [2] 0.143 | encorafenib 0.019 | [3] -0.121 | alisertib 0.061 | [4] -0.073 | gefitinib 0.013

PKP3 isoform 2 (UniProt Q9Y446)
inactive: alvocidib -0.011 | Tubastatin A -0.126 | [1] 0.067 | defactinib 0.035 | [2] 0.017 | encorafenib 0.098 | [3] 0.095 | alisertib 0.019 | [4] 0.031 | gefitinib -0.018

PWP2 (UniProt Q15269)
inactive: alvocidib -0.014 | Tubastatin A -0.073 | [1] 0.027 | defactinib 0.042 | [2] 0.061 | encorafenib 0.035 | [3] -0.033 | alisertib 0.004 | [4] -0.007 | gefitinib -0.057
